# Results reported in PubChem BioAssay AID588719 (Southern Research Specialized Biocontainment Screening …, 2011).
# The campaign covered roughly 1,500 compounds. About 920 (61%) were called active. The rule behind the calls is not given here. The set was probably picked from earlier hits. This is one part of the list. Entries with a potency or affinity are not part of this list.
# Assay: Vero 76 cell cytotoxicity, dose response, cytotoxicity control for VEEV inhibitor project (AID 588719)
# Conditions: Vero 76 cells viability, cytotoxicity counter-screen; series mostly up to 25 µM
row,Compound,outcome
1,OCC1(CCOc2ccccc2)CCN(Cc2nc3ccc(F)cc3[nH]2)CC1,inactive
2,COc1ccc(S(=O)(=O)N2CCC(C(=O)N[C@@H](C)C(=O)NCc3ccc(F)cc3)CC2)cc1,inactive
3,CCCN1C(=O)c2ccccc2NC1c1ccc(OC)cc1O (centres undefined),inactive
4,COc1ccc(C(=O)/C=C/C(=O)N(CC(=O)NC2CCCCC2)Cc2ccccc2OC)c(O)c1,inactive
5,CCN1CCN(Cc2nc3ccc([N+](=O)[O-])cc3c(=O)n2-c2ccccc2F)CC1,inactive
6,Cc1onc(C(=O)Nc2cccc(C(F)(F)F)c2)c1[N+](=O)[O-],inactive
7,CC1(NS(=O)(=O)c2ccc(Cl)s2)CCS(=O)(=O)C1 (centres undefined),inactive
8,C/C(=N/OCO/N=C(\C)c1ccccc1)c1ccccc1,inactive
9,O=S(=O)(Nc1nc2ccccc2nc1NCc1ccco1)c1ccc(F)cc1,inactive
10,CCC1CCCCN1S(=O)(=O)c1ccc(NC(=O)c2nc(S(C)(=O)=O)ncc2Cl)cc1 (centres undefined),inactive
11,O=S(=O)(c1ccc(Cl)cc1)N1CCN(C(=S)Nc2ccccc2F)CC1,inactive
12,CC(C)(C)OC(=O)[C@H](Cc1ccccc1)NC(=O)c1nc[nH]c1C(=O)N1CCN(C(=O)OC(C)(C)C)CC1,inactive
13,C[C@@H](NC(=O)c1nc[nH]c1C(=O)N1CCN(C(=O)OC(C)(C)C)CC1)c1ccccc1,inactive
14,CCn1c2ccccc2c2cc(NC(=O)c3ccc(=O)oc3)ccc21,inactive
15,CN(C)CCOCCOc1ccc(Cl)cc1C(C)(C)C,inactive
16,O=c1cc(-c2ccccc2)nc(/C=C/c2ccccc2)[nH]1,inactive
17,Cc1nonc1OC(C)CNCCNc1ccc([N+](=O)[O-])cc1 (centres undefined),inactive
18,COc1ccc(-n2c(CN3CCC(C(N)=O)CC3)nc3ccc([N+](=O)[O-])cc3c2=O)c(OC)c1,inactive
19,CCn1cc(C(=O)O)c(=O)c2cc(F)c(N3CCN(C(=S)NC(=O)c4ccc(F)cc4)CC3)cc21,inactive
20,S=c1[nH]nc(-c2ccccn2)n1/N=C/c1ccc(-c2ccccc2Br)o1,inactive
21,O=C(Nc1ccc(Cl)cc1C(=O)c1ccccn1)c1ccccc1,inactive
22,O=C(O)c1cccnc1Nc1ccc(Cl)cc1,inactive
23,Cc1cc(C(=O)Cn2nnc3ccccc3c2=O)c(C)n1-c1ccccc1F,inactive
24,Cc1ccc(C)c(-n2cc(CNC(C)Cn3cncn3)c(-c3ccccc3)n2)c1 (centres undefined),inactive
25,O=C(N/N=C(\CC(=O)c1cccs1)C(F)(F)F)c1ccncc1,inactive

row,Compound,outcome
1,CCOC(=O)c1oc2ccc(S(=O)(=O)n3nc(-c4ccc(C)cc4)cc3N)cc2c1C,inactive
2,COc1ccccc1/C=C/C(=O)c1ccc(NC(C)=O)cc1,inactive
3,CC(=O)Nc1ccc(S(=O)(=O)Nc2nc(C)nc3sc4c(c23)CCC4)cc1,inactive
4,CCOC(=O)c1c(CSC(=N)N)n(-c2ccccc2)c2cc(Br)c(OC(C)=O)cc12,inactive
5,CC(C)=CCN1CCN(Cc2cccc3nccnc23)CC1CCO (centres undefined),inactive
6,Cc1ccc(/C([O-])=C(/C(=S)Nc2ccc(SC(F)F)cc2)[n+]2ccccc2)cc1[N+](=O)[O-],inactive
7,Cc1ccc(/C=N/NC(=O)C[n+]2ccccc2)s1,inactive
8,Cc1ccc(NC(=O)NCc2ccc3[nH]c(C)cc3c2)cc1,inactive
9,COc1cc(/C=C/C(=O)c2c(O)ccc3c(C)cc(=O)oc23)ccc1O,inactive
10,Cc1ccc(/C=C/c2onc(C)c2S(=O)(=O)N2CCC(C(=O)N3CCN(C)CC3)CC2)cc1,inactive
11,O=C(NC(Cc1c[nH]c2ccccc12)C(=O)Nc1ccc(F)cc1)c1cccs1 (centres undefined),inactive
12,S=c1[nH]nc(-c2ccccc2)n1/N=C/c1ccc(-c2ccccc2Cl)o1,inactive
13,Cc1ccc(NC(=O)c2ncn(CCCNCC3CCCCC3)n2)cc1C,inactive
14,CCOc1ccccc1NC(=O)c1cc(S(=O)(=O)NCc2ccco2)ccc1F,inactive
15,CN1CCc2cccc3c2[C@H]1Cc1ccc(O)c(O)c1-3,inactive
16,COc1ccc2cc(-c3cc(C(=O)O)c4ccccc4n3)ccc2c1,inactive
17,CCOc1ccc(NC(=O)Cn2sc3nc(C)cc(C)c3c2=O)cc1,inactive
18,CCOc1ccc(NC(=O)c2c(NC(=O)CN3CCN(C)CC3)sc3c2CCC3)cc1,inactive
19,CC(C)CC1c2[nH]c3ccccc3c2CCN1CCCn1cccn1 (centres undefined),inactive
20,Nc1ncnn1Cc1ccccc1,inactive
21,CCOC(=O)C1=NN(C(=O)c2ccc(OC)cc2)C(O)(c2ccc(Cl)cc2)C1 (centres undefined),inactive
22,CCC(=NN=C(CC)c1ccccc1O)c1ccccc1O,inactive
23,C#CCOc1ccc(C2C3=C(CC(C)(C)CC3=O)N(CC(=O)O)C3=C2C(=O)CC(C)(C)C3)cc1OC,inactive
24,O=c1c2cccnc2[nH]c(=S)n1CCCN1CCN(c2ccccc2F)CC1,inactive
25,O=C(NCc1ccccc1)C(=O)Nc1nc(-c2ccccc2)cs1,inactive

row,Compound,outcome
1,Cc1cccc(-n2c(O)c(C=Nc3ccccc3-c3n[nH]c(=S)[nH]c3=O)c3ccccc3c2=O)n1,inactive
2,O=C(CNC(=O)C1COc2ccccc2O1)N/N=C\c1ccc(Cl)cc1 (centres undefined),inactive
3,Nc1ccc(C(=O)OCCCc2nc3cc4ccccc4cc3[nH]2)cc1,inactive
4,CN(C)CCNc1nc2sc3c(c2c(=O)n1-c1ccccc1)CCCCC3,inactive
5,Cc1ccc(-c2cc(-c3ccco3)c3c(N)c(C(=O)NN)oc3n2)cc1,inactive
6,Cc1cccc(-c2ccc(NC(=O)C3CCN(CC4CC4)CC3)cc2)c1,inactive
7,CCn1ncc(CN2CCC(C(=O)Nc3cccc(-c4cccc(F)c4)c3)CC2)c1C,inactive
8,Cc1cccn2c(=O)c3cc(C#N)c(=NC(=O)c4cccs4)n(CC(C)C)c3nc12,inactive
9,COCCNC(=S)NCc1ccc2[nH]c3c(c2c1)CCCC3,inactive
10,Cc1cc2nc3c(=O)[nH]c(=S)[nH]c3nc2cc1NC(=O)C(F)(F)F,inactive
11,Cc1cccnc1CN1CCN(Cc2nc(C(c3ccccc3)c3ccccc3)no2)CC1,inactive
12,CN1CCc2nc(SCc3cccc(Br)c3)c(C#N)cc2C1,inactive
13,COc1ccc2sc(N(CCCN(C)C)C(=O)c3ccc(S(=O)(=O)N(C)C4CCCCC4)cc3)nc2c1,inactive
14,COc1ccc2sc(N(CCCN(C)C)C(=O)c3ccc(S(=O)(=O)N(C)Cc4ccccc4)cc3)nc2c1,inactive
15,O=C(NNC(=O)c1cc2cc(OC(F)(F)F)ccc2[nH]1)c1ccc(Cl)cc1,inactive
16,NNC(=O)c1n[nH]c(=O)c2ccccc12,inactive
17,Cc1cccc(CS(=O)(=O)c2ncc(Cl)c(C(=O)NCc3ccccc3)n2)c1,inactive
18,CCOc1ccc(N2C(=O)CC(Sc3nc4ccc(OCC)cc4s3)C2=O)cc1 (centres undefined),inactive
19,CCOc1ccc(Cn2c(=O)sc3ccccc32)cc1,inactive
20,Cc1ccc2nc(-c3ccc(NC(=S)NCC(C)(C)CN(C)C)cc3)sc2c1,inactive
21,Cc1nc(-c2ccccn2)sc1C(=O)Nc1ccc(Cl)c(Cl)c1,inactive
22,CC12CCC(C(=NO)C1=O)C2(C)C (centres undefined),inactive
23,O=[N+]([O-])c1ccc(CNC2CCCc3ccccc32)cc1 (centres undefined),inactive
24,COCCCNCCCCOc1ccc(OCc2ccccc2)cc1,inactive
25,CN(C)c1ccc(P(=O)(OCc2ccccc2)C(O)c2ccccc2)cc1 (centres undefined),inactive

row,Compound,outcome
1,CCOc1ccccc1Nc1nnc(SC(C)C(=O)Nc2nc(-c3ccccc3)cs2)s1 (centres undefined),inactive
2,Cc1cc(C(=O)OC(C)C(=O)Nc2nc(-c3ccccc3)cs2)c(C)o1 (centres undefined),inactive
3,CC(Oc1ccc(F)cc1)C(=O)Nc1ccc2ccccc2c1 (centres undefined),inactive
4,CC(Oc1ccccc1F)C(=O)Nc1ccc2ccccc2c1 (centres undefined),inactive
5,Cc1cccc(-n2nc([N+](=O)[O-])c(=NC3CCN(Cc4ccccc4)CC3)n2O)c1,inactive
6,Cc1ccc(C)c(NC(=S)NCCN(C2CCCCC2)C2CCCC2)c1,inactive
7,COC(=O)Cn1c(=O)c(C(=O)CCl)c(N)n(Cc2ccccc2)c1=O,inactive
8,CCOc1ccc(-n2c(=O)c3sccc3n(Cc3cccc([N+](=O)[O-])c3)c2=O)cc1,inactive
9,Cc1ccc(C(=O)C[n+]2ccccc2C)cc1[N+](=O)[O-],inactive
10,Cc1nn(C(C)C(=O)Nc2ccccc2Cl)c(=O)c2nn(-c3ccccc3)c(C)c12 (centres undefined),inactive
11,Cc1ccc(S(=O)(=O)N2C[C@@H](C)[C@]3(C2)[C@H](O)[C@H](OC(=O)Nc2cccs2)C[C@H]2C(=O)N(c4ccccc4)C(=O)[C@H]23)cc1,inactive
12,COc1ccc(/C=C2\CCCC3C2=NN(C(=O)CSc2n[nH]c(N)n2)C3c2ccc(OC)cc2)cc1 (centres undefined),inactive
13,Cc1ccc2[nH]c(CN3CCC(CO)(CC4CCCCO4)CC3)c(C)c2c1 (centres undefined),inactive
14,COc1cc(C(=O)O/N=C2/C=CC(=O)C(C)=C2C)cc(OC)c1OC,inactive
15,CC[C@@H](O)C[C@H]1CCC[C@@]2(C[C@@H]3OC(=O)/C=C/[C@@](C)(O)[C@@H](O)[C@H](C)[C@@H](O)[C@H](OC4CCC(N(C)C)C(C)O4)[C@@H](O)[C@](C)(O)CCCCC/C=C/[C@@H]4CC(C)(C)O[C@@]4(O)C[C@H](O2)[C@H]3C)O1 (some centres undefined),inactive
16,COc1ccccc1NC(=O)c1cc2ccccc2o/c1=N\O,inactive
17,O=C(Cc1cccc2ccccc12)Nc1ccc(Br)cc1C(=O)O,inactive
18,CCOC(=O)N1CCN(C(=O)CNC2CCCCCCC2)CC1,inactive
19,COc1ccc(/C=C/C(=O)NC(=S)N2CCN(c3ccccc3OC)CC2)cc1,inactive
20,C=CCN=c1scc(-c2ccccc2)n1/N=C/c1ccccn1,inactive
21,N#C/C(=C/c1ccc(-c2ccc([N+](=O)[O-])cc2)o1)c1nnc(N2CCOCC2)n1-c1ccccc1,inactive
22,O=C(O)c1ccccc1NC(=O)c1ccccc1Nc1ccccc1,inactive
23,Cc1cccc2c(=O)n(C(=O)c3ccccc3)c(N)nc12,inactive
24,Cc1ccc2c(c1)c1c3n2CCN(CC(O)CNC(C)C)C3CCC1 (centres undefined),inactive
